Assay results from PubChem BioAssay (NCI).
This is part of a sample that, as a whole, favours compounds with a hit. Of some 79,000 tested, about 15% had one in any assay. Activity calls are given as the source filed them. No stated cut-off is given here; in the data, active means growth inhibition above about 70%; inactive means the rest.

Columns and labels:
[1] = NCI Yeast Anticancer Drug Screen. Data for the mec2-1 strain (AID 157); conditions: S. cerevisiae mec2-1 strain, stronger effect = higher value
Outline: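 Compounds were applied to mec2-1 yeast cells. Their growth was then compared with that of vehicle-treated cultures to give growth inhibition.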

[2] = NCI Yeast Anticancer Drug Screen. Data for the rad14 strain (AID 159);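 further: 0% = growth of vehicle-treated control cultures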; conditions: S. cerevisiae rad14 strain growth inhibition, stronger effect = higher value
Outline: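 Readout: yeast growth inhibition, referenced to vehicle-only cultures. Strain bears a defined alteration in DNA damage repair.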

[3] = NCI Yeast Anticancer Drug Screen. Data for the sgs1 mgt1 strain (AID 161);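 further: 0% = growth of cultures given vehicle only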; conditions: S. cerevisiae sgs1 mgt1 strain, stronger effect = higher value
Outline: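 Compounds are added to genetically altered yeast, and growth is compared with cultures given vehicle alone to give percent inhibition.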

[4] = NCI Yeast Anticancer Drug Screen. Data for the CLN2oe strain (AID 163);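 further: 0% = growth of vehicle-only control cultures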; conditions: S. cerevisiae CLN2oe strain, stronger effect = higher value
Outline: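 Cells of an engineered yeast line with disturbed cell-cycle regulation are treated with compound. Inhibition of growth is then calculated relative to the vehicle-treated reference.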

[5] = NCI Yeast Anticancer Drug Screen. Data for the cln2 rad14 strain (AID 165);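 further: 0% = growth equal to vehicle treated cultures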; conditions: S. cerevisiae cln2 rad14 strain, stronger effect = higher value
Outline: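 Strain: cln2 rad14 yeast, altered in cell cycle control and DNA damage repair. Read-out: growth inhibition vs vehicle.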

[6] = NCI Yeast Anticancer Drug Screen. Data for the bub3 strain (AID 167); conditions: S. cerevisiae bub3 mutant strain, stronger effect = higher value
Outline: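 Part of a panel of yeast mutants defective in DNA damage repair or cell cycle regulation. Each strain is grown with compound, and inhibition is calculated relative to solvent-treated cultures.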

[7] = NCI Yeast Anticancer Drug Screen. Data for the wt2 strain (AID 169);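 further: 0% = growth of vehicle-treated yeast cultures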; conditions: S. cerevisiae wt2 strain growth inhibition, stronger effect = higher value
Outline: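 Growth of compound-treated yeast is measured and expressed as inhibition relative to vehicle-only controls.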

[8] = NCI Yeast Anticancer Drug Screen. Data for the mlh1 strain (AID 171);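 further: 0% = growth of vehicle-treated control cultures of the same strain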; conditions: S. cerevisiae mlh1 strain growth inhibition, stronger effect = higher value
Outline: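 Test agents were incubated with yeast bearing a defined DNA damage repair or cell cycle control alteration; values are growth inhibition normalised to vehicle-treated cultures.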

[9] = NCI Yeast Anticancer Drug Screen. Data for the sgs1 strain (AID 173);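 further: 0% = growth of vehicle-only control cultures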; conditions: S. cerevisiae sgs1 mutant, stronger effect = higher value
Outline: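 Strain with an altered DNA repair or cell cycle pathway exposed to compound. Growth then measured. Value = inhibition versus vehicle control.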

[10] = NCI Yeast Anticancer Drug Screen. Data for the mlh1 rad18 strain (AID 175); conditions: S. cerevisiae mlh1 rad18 strain growth inhibition, stronger effect = higher value
Outline: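 A repair-deficient yeast strain is exposed to test compound, and growth is scored relative to vehicle-treated controls.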

[11] = NCI Yeast Anticancer Drug Screen. Data for the rad18 strain (AID 177); conditions: S. cerevisiae rad18 mutant growth inhibition, stronger effect = higher value
Outline: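 DNA-repair-defective yeast; compound treatment; growth inhibition scored against vehicle.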

[12] = NCI Yeast Anticancer Drug Screen. Data for the rad52 strain (AID 147);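 further: 0% = growth of vehicle-treated control cultures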; conditions: S. cerevisiae rad52 mutant growth inhibition, stronger effect = higher value
Outline: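 Growth of repair-deficient yeast cells was compared between compound-treated and vehicle-treated cultures to give percent inhibition.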

[13] = NCI Yeast Anticancer Drug Screen. Data for the wt1 strain (AID 149);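 further: 0% = growth of vehicle-treated wt1 cultures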; conditions: S. cerevisiae wt1 strain (SPY 50644) growth inhibition, stronger effect = higher value
Outline: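 The wt1 strain was treated with compounds, and growth was compared with vehicle-treated cultures to give inhibition.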

[14] = NCI Yeast Anticancer Drug Screen. Data for the rad50EPP+ strain (AID 151);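 further: 0% = growth of vehicle-treated control cultures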; conditions: S. cerevisiae rad50 mutant strain, stronger effect = higher value
Outline: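 Measured: growth inhibition of rad50EPP+ yeast. Reference: vehicle-treated controls. Screen uses strains with defined genetic alterations in DNA damage repair or cell cycle control.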

[15] = NCI Yeast Anticancer Drug Screen. Data for the rad50 strain (AID 155);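 further: 0% = growth of vehicle-only cultures of the same strain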; conditions: S. cerevisiae rad50 strain growth inhibition, stronger effect = higher value
Outline: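 Cells are treated with compound, grown, and their growth is then scored against vehicle-only cultures of the same repair-deficient yeast strain.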

[16] = at 5.0 µM (retest, dose inferred, filed as 0.5)
[17] = at 50.0 µM (retest, dose inferred, filed as 5.0)

Measured: growth inhibition

CC(C)c1[nH]nc(C(N)=O)c1N=NN(C)C
inactive: [1]; at 100.0 µM 61% | [2]; at 1.2 µM -1% | [2]; at 3.7 µM 1% | [2]; at 11.0 µM 6% | [2]; at 33.0 µM 12% | [2]; at 100.0 µM 29% | [3]; [16] -47% | [3]; [17] 24% | [3]; at 50.0 µM 28.9% | [4]; at 1.2 µM -3% | [4]; at 3.7 µM -5% | [4]; at 11.0 µM -2% | [4]; at 33.0 µM -5% | [4]; at 100.0 µM 6% | [5]; [16] -55% | [5]; [17] -43% | [5]; at 50.0 µM 5.65% | [6]; at 1.2 µM -17% | [6]; at 3.7 µM -5% | [6]; [16] -63% | [6]; at 11.0 µM -5% | [6]; at 33.0 µM -14% | [6]; [17] -87% | [6]; at 50.0 µM -4% | [6]; at 100.0 µM -2% | [7]; at 1.2 µM -2% | [7]; at 3.7 µM -1% | [7]; at 11.0 µM -2% | [7]; at 33.0 µM -8% | [7]; at 100.0 µM 4% | [8]; at 1.2 µM 4% | [8]; at 3.7 µM -8% | [8]; at 11.0 µM -2% | [8]; at 33.0 µM -3% | [8]; at 100.0 µM 4% | [9]; at 1.2 µM -2% | [9]; at 3.7 µM -6% | [9]; at 11.0 µM 12% | [9]; at 33.0 µM 51% | [10]; [16] -101% | [10]; [17] 24% | [10]; at 50.0 µM 58.1% | [11]; at 1.2 µM 3% | [11]; at 3.7 µM 12% | [11]; at 11.0 µM 39%
active: [9]; at 100.0 µM 84% | [11]; at 33.0 µM 80% | [11]; at 100.0 µM 94%

S=c1cn[nH]c2ccc(Br)cc12
active: [12]; at 100.0 µM 74% | [14]; at 33.0 µM 70% | [14]; at 100.0 µM 83% | [15]; at 33.0 µM 78% | [15]; at 100.0 µM 85% | [4]; at 100.0 µM 76% | [6]; at 50.0 µM 77% | [6]; at 100.0 µM 72% | [8]; at 100.0 µM 73% | [10]; [17] 75% | [10]; at 50.0 µM 85.6%
inactive: [12]; at 1.2 µM -1% | [12]; at 3.7 µM 8% | [12]; at 11.0 µM 10% | [12]; at 33.0 µM 52% | [13]; at 1.2 µM -5% | [13]; at 3.7 µM -6% | [13]; at 11.0 µM -11% | [13]; at 33.0 µM 1% | [13]; at 100.0 µM 43% | [14]; at 1.2 µM -2% | [14]; at 3.7 µM -1% | [14]; at 11.0 µM 17% | [15]; at 1.2 µM -3% | [15]; at 3.7 µM -9% | [15]; [16] -152% | [15]; at 11.0 µM 13% | [15]; [17] 66% | [15]; at 50.0 µM 69.5% | [1]; at 1.2 µM 2% | [1]; at 3.7 µM -3% | [1]; [16] -53% | [1]; at 11.0 µM -6% | [1]; at 33.0 µM 8% | [1]; [17] -9% | [1]; at 50.0 µM 56.3% | [1]; at 100.0 µM 53% | [2]; at 1.2 µM 2% | [2]; at 3.7 µM 4% | [2]; at 11.0 µM 5% | [2]; at 33.0 µM 30% | [2]; at 100.0 µM 62% | [3]; [16] -58% | [3]; [17] 61% | [3]; at 50.0 µM 68.9% | [4]; at 1.2 µM -4% | [4]; at 3.7 µM -4% | [4]; at 11.0 µM -5% | [4]; at 33.0 µM 40% | [5]; [16] -68% | [5]; [17] -20% | [5]; at 50.0 µM 35.9% | [6]; at 1.2 µM -12% | [6]; at 3.7 µM -9% | [6]; [16] -79% | [6]; at 11.0 µM -12% | [6]; at 33.0 µM 52% | [6]; [17] 60% | [7]; at 1.2 µM -4% | [7]; at 3.7 µM -3% | [7]; at 11.0 µM -5% | [7]; at 33.0 µM 20% | [7]; at 100.0 µM 40% | [8]; at 1.2 µM 4% | [8]; at 3.7 µM -7% | [8]; at 11.0 µM -5% | [8]; at 33.0 µM 46% | [10]; [16] -109%

CCN(CC)N=Nc1c(C(N)=O)n[nH]c1C
inactive: [12]; at 1.2 µM 0% | [12]; at 3.7 µM -3% | [12]; at 11.0 µM 8% | [12]; at 33.0 µM 47% | [13]; at 1.2 µM -6% | [13]; at 3.7 µM -5% | [13]; at 11.0 µM -7% | [13]; at 33.0 µM -5% | [13]; at 100.0 µM 0% | [14]; at 1.2 µM -2% | [14]; at 3.7 µM 3% | [14]; at 11.0 µM 5% | [14]; at 33.0 µM 31% | [15]; at 1.2 µM -10% | [15]; at 3.7 µM -8% | [15]; [16] -138% | [15]; at 11.0 µM 9% | [15]; at 33.0 µM 54% | [15]; [17] 56% | [1]; at 1.2 µM 2% | [1]; at 3.7 µM 1% | [1]; [16] -46% | [1]; at 11.0 µM 8% | [1]; at 33.0 µM 2% | [1]; [17] -40% | [1]; at 50.0 µM 15.8% | [1]; at 100.0 µM 27% | [2]; at 1.2 µM -2% | [2]; at 3.7 µM 1% | [2]; at 11.0 µM 0% | [2]; at 33.0 µM 3% | [2]; at 100.0 µM 23% | [3]; [16] -62% | [3]; [17] -35% | [3]; at 50.0 µM -0.05% | [4]; at 1.2 µM -5% | [4]; at 3.7 µM 1% | [4]; at 11.0 µM 0% | [4]; at 33.0 µM 0% | [4]; at 100.0 µM 4% | [5]; [16] -55% | [5]; [17] -63% | [5]; at 50.0 µM -29.2% | [6]; at 1.2 µM -15% | [6]; at 3.7 µM -12% | [6]; [16] -65% | [6]; at 11.0 µM -9% | [6]; at 33.0 µM -9% | [6]; [17] -84% | [6]; at 50.0 µM -22.8% | [6]; at 100.0 µM -2% | [7]; at 1.2 µM -1% | [7]; at 3.7 µM 0% | [7]; at 11.0 µM -1% | [7]; at 33.0 µM -1% | [7]; at 100.0 µM 2% | [8]; at 1.2 µM 6% | [8]; at 3.7 µM -6% | [8]; at 11.0 µM -5% | [8]; at 33.0 µM -2% | [8]; at 100.0 µM -3% | [9]; at 1.2 µM -1% | [9]; at 3.7 µM -1% | [9]; at 11.0 µM -2% | [9]; at 33.0 µM 9% | [9]; at 100.0 µM 43% | [10]; [16] -124% | [10]; [17] -75% | [10]; at 50.0 µM 40.4% | [11]; at 1.2 µM -2% | [11]; at 3.7 µM 0% | [11]; at 11.0 µM 6% | [11]; at 33.0 µM 23%
active: [12]; at 100.0 µM 93% | [14]; at 100.0 µM 80% | [15]; at 50.0 µM 85.3% | [15]; at 100.0 µM 92% | [11]; at 100.0 µM 83%
